Percent Effect data for 20 molecules are collected here from ChEMBL document CHEMBL3988442, “University of Dundee, Small-Polar-MMV Screening Library” (2021).

The target in this experiment is T1, Aspartate--tRNA(Asp/Asn) ligase (Mycobacterium tuberculosis (strain ATCC 25618 / H37Rv)) (UniProt P9WFW3).
T1 sequence (whole entry): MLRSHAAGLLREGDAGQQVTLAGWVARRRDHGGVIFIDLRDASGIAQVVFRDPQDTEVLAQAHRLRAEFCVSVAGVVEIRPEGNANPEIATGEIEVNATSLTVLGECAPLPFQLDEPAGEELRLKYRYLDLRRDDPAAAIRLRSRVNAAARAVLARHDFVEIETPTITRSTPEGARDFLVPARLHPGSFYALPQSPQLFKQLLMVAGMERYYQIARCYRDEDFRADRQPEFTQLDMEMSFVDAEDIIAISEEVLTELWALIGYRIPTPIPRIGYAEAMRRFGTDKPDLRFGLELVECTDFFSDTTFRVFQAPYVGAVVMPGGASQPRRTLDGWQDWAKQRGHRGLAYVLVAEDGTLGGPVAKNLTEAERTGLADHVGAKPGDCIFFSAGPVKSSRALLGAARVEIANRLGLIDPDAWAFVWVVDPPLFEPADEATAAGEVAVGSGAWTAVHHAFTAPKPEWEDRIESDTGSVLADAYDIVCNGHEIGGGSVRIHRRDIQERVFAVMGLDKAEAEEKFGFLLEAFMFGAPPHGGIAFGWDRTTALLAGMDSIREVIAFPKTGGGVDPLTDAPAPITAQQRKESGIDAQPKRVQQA
Nature of the experiment: Assay for Asp RNA synthetase-1 from Mycobacterium tuberculosis. The class given is functional. Set-up: scale not given: in the data most compounds retested in dose-response had high values. The settings on record: 30 µM.
Regarding `Cc1cc(S(=O)(=O)N2CCCc3cc(F)cc(F)c32)sc1C(=O)O`, the Percent Effect was -0.908%.
Next, `CN1C(=O)CC(C(=O)O)C12CCN(Cc1ccc(Cl)cc1F)CC2` (stereo not given): -1.62%.
Next, `CC(C)n1ccnc1C1CCCN(c2ccccn2)C1` (stereo not given): -2.15%; `O=C1CC(c2cccs2)c2cnn(C3CCCC3)c2N1` (stereo not given): -1.62%; `CC(C)n1ccnc1C1CCCN(c2ccnc3ccccc23)C1` (stereo not given): -3.69%.
As to `CC(C)c1cccc(CSc2nnc(CN3CCCC3=O)o2)n1`, the Percent Effect stood at 1.44%.
Regarding `Cc1ccc(CNCc2nnc3n2CCCC3C(F)(F)F)o1` (stereo not given), the Percent Effect was found to be 0.425%.
As for `COc1c(C)cnc(CSc2nnc(C)s2)c1C`, the figure is -1.18%.
With `CCOCC(=O)N1C[C@@H](NC(C)=O)[C@H](c2ccc(OC)cc2)C1`, the Percent Effect is -0.287%.
Next, `CSCc1nc(C(C)(C)NC(=O)OC(C)(C)C)no1`: -0.954%.
Regarding `COCCN(C)CC(=O)N1C[C@H]2CC[C@@H]1CN(C(=O)c1ccncc1)C2`, the Percent Effect was -1.85%.
As for `CN(Cc1cc[nH]n1)C(=O)c1cccc(CCC(C)(C)O)c1`, the figure is -0.264%.
Next, `O=C(NC1(c2nnn(CCO)n2)CCCC1)c1ccccc1`: -6.13%; `Cc1ccc(C(NC(=O)[C@H]2CC[C@@H](O)CC2)c2cccnc2)cc1C` (stereo not given in full): -3.21%.
For the molecule `Cc1ncc(C(=O)N2C[C@H]3CC[C@@H]2CN(S(=O)(=O)N(C)C)C3)c(C)n1`, the Percent Effect was -0.678%.
For `CSCCC1c2nc[nH]c2CCN1Cc1cc(Cl)ccc1O` (stereo not given), the Percent Effect was 0.954%.
With `OC1(CN2CCCC2)CCCN(Cc2ccc(F)cc2Cl)C1` (stereo not given), the Percent Effect amounted to 4.15%.
As for `Cc1ccc(C2COCCN2C(=O)c2ccc(CN(C)C)cc2)o1` (stereo not given), the figure is -1.28%; as for `CCN(CC1CN(Cc2ncc(C)o2)CCO1)c1cccnn1` (stereo not given), -1.34%; as for `CCS(=O)(=O)c1ccc(N2CCC(NC(=O)CCC(C)C)CC2)cc1`, -2.31%.
